Rows were chosen to be rich in hits. Some 6.5% of all compounds tested hit in one or more screens of this group.
FMDV antiviral: antivirals against foot and mouth disease virus | FMDV antiviral cell-based qHTS | Potency, µM (titrated, usually from 57.9 µM), for the others: at the highest dose activity change, negative = inhibition, actives largely listed as inhibitors | 410,000 tested, 1.2% active | AID 1159524; calls by dose curve; tested in HEK293T cells; also: read-out not given here; potency is read from the fitted curve at half-maximal effect; nearly all actives have a fitted effect of over 45% in size
Marburg entry inh: blocks Marburg virus binding to or entry into cells | Marburg virus pseudotyped entry inhibition, cell reporter | Potency, µM (highest dose often 37.8 µM), without a hit: top-dose activity change, negative = inhibition, usual class: inhibitors | 300,000 tested, 1.8% active | AID 540276; calls by dose curve; tested in HEK293 cells; also: potency is read from the fitted curve at half-maximal effect
HCMV inh: blocks human cytomegalovirus replication; HFF cells, HCMV-luciferase reporter, 72 h; active compounds read low; activity change, negative = inhibition, % at 57.5 µM; 410,000 tested, 4.5% active; AID 1259415; in the data active = activity change below about -60%; inconclusive = no clear call, values can overlap the other calls; inactive = above about -39%
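HFF cells seeded 16 h at 37C, treated with compounds, infected with luciferase-reporter HCMV at MOI 1 PFU/cell; luciferase read at 72 h post infection, normalized to buffer-only and Salinomycin controls.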
LASV entry inh: inhibitors of Lassa virus binding or cell entry; AID 540256; Potency, µM (highest dose often 37.9 µM), for the others: at the highest dose activity change, negative = inhibition, most hits filed as inhibitors; 300,000 tested, 1.2% active; Lassa virus pseudotype entry inhibition, cell reporter; calls by dose curve; tested in HEK293 cells; also: potency is read from the fitted curve at half-maximal effect; nearly all actives have a fitted effect of over 50% in size
VACV mCherry inh: inhibitors of vaccinia virus infection (mCherry reporter signal); Potency, µM (top dose mostly 36.5 µM), inactives show top-dose activity change, negative = inhibition, actives largely listed as inhibitors; Vaccinia virus mCherry reporter infection, fluorescence; AID 720579; 310,000 tested, 0.63% active; calls by dose curve; tested in A549 cells; also: potency is read from the fitted curve at half-maximal effect; nearly all actives have a fitted effect of over 35% in size
VACV Venus inh: vaccinia inhibition (Venus reporter). Vaccinia virus Venus reporter expression, fluorescence. Potency, µM (titrated, usually from 36.5 µM), for the others: top-dose activity change, negative = inhibition, actives largely listed as inhibitors. 330,000 tested, 0.46% active; calls by dose curve; tested in A549 cells; also: potency is read from the fitted curve at half-maximal effect; nearly all actives have a fitted effect of over 30% in size
Starred values were filed as active, the others as inactive; i = inactive; ? = inconclusive; . = not tested or not shown; ! = not confirmed by another sample; [ ] = dose if it differs, or a comment. % is scaled to controls: 0 for no effect and ±100 for the full control effect.

SMILES	FMDV antiviral	Marburg entry inh	HCMV inh	LASV entry inh	VACV mCherry inh	VACV Venus inh
O=C(O)CCCn1cc(NC(=O)COc2ccccc2)cn1	0%	.	9	.	.	.
C(=N\Nc1nc2ccccc2[nH]1)/c1cccs1	71%	?	40	18%	i	-13%
COc1cccc(C(=O)NC(=S)Nc2ccc(N3CCCC3)cc2)c1	?	-5%	17	?	.	-11%
N#Cc1c(Br)n(C2OC(CO)C(O)C2O)c2ncnc(N)c12 (stereo not drawn)	8%	?	-95*	?	?	13µM*
CCN1CCN(c2ccc(S(=O)(=O)N3CCOCC3)cc2NC(=O)/C=C/c2ccc(C)cc2)CC1	-20%	?	3	-24%	-28%	-15%
CO/N=C/c1ccc(N2CCN(C(=O)c3ccc(Cl)cc3Cl)CC2)c([N+](=O)[O-])c1	13µM*	?	-98*	?	.	.
COc1cc(-c2nc(-c3cccc(Cl)c3)c(-c3ccccc3)[nH]2)cc(OC)c1OC	-17%	?	-33	?	-25%	-14%
O=C(CNc1cccc(Cl)c1)NNC(=S)NCc1ccccc1	-24%	-26%	?	-15%	-18%	1%
COc1ccc(NC(=O)c2ccco2)cc1NC(=O)c1cccc(OC(C)C)c1	-8%	?	-35	10µM*	.	.
Cn1c(/C=C/c2ccc(Br)cc2)c([N+](=O)[O-])c(=O)n(C)c1=O	16µM*	?	-100*	?	13µM*	?
N/C(=N\c1nc2c(c(=O)[nH]1)CCC2)Nc1cccc(Cl)c1	-14%	6.3µM*	-28	-27%	?	?
Cc1nc(SCC(=O)c2cc(C)n(C3CC3)c2C)c2ccccc2n1	10µM*	.	?	.	-10%	?
CC12CC3CC(C)(C1)CC(N)(C3)C2	-26%	13µM*	?	?	-6%	-14%
Cc1ccc(NS(=O)(=O)c2ccc(-n3cccn3)cc2)cc1C	14%	-15%[46.1 µM]	-93*	-15%[46.1 µM]	-29%	-14%
COC(=O)[C@H]1[C@H](CO)[C@H]2Cn3c(ccc(Br)c3=O)[C@H]2N1C(C)=O	.	.	20	.	.	.
Cc1ccc2[nH]c3c(N4CCN(Cc5ccccc5)CC4)ncnc3c2c1	11µM*	?	-107*	?	?	?
Cc1ccc(C(=O)OCC(=O)NC(=O)NCc2ccccc2)cc1C	-7%	.	-2	.	.	.
Cc1noc(C)c1-c1ccc2ncnc(NCCN3CCOCC3)c2c1	15%	.	.	.	.	.
COC(=O)C1=C(C)N(CC2CC2)C(=NCCc2cccnc2)NC1c1ccccc1 (stereo not drawn)	.	4%[14.2 µM]	.	0%[14.3 µM]	.	.
COc1ccccc1C(=O)Nc1ccnn1C1CCN(C(=O)c2ccoc2)CC1	16%	22%	3	6%	i	1%
Cc1nc(N2CCN(Cc3ccc4c(c3)OCO4)CC2)c2oc3ccccc3c2n1	28µM*	?	-30	-28%	i	-25%
COCCn1c(=O)[nH]c2cc(C(=O)N3CCN(c4ccc(Cl)cc4)CC3)ccc2c1=O	16µM*!	?	-23	21%[46.1 µM]	?	-2%
Cn1c(=O)oc2cc(NC(=O)CCl)ccc21	?	.	-106*	.	.	.
CCN1CCN(Cc2ccc(NC(=O)c3ccc(C)c(NC(=O)c4ccc5n[nH]nc5c4)c3)cc2C(F)(F)F)CC1	0%	.	36	.	i	-20%
CCn1cc(C(=O)NCc2cccc(F)c2)c(=O)c2cc(F)c(N3CCN(C(=O)c4ccco4)CC3)cc21	16µM*	?	-86*	?	.	?
SMILES	FMDV antiviral	Marburg entry inh	HCMV inh	LASV entry inh	VACV mCherry inh	VACV Venus inh
Cc1ccc(N=c2c([N+](=O)[O-])nn(-c3ccc4c(c3)OCCO4)n2O)cc1F	?	?	-85*	-15%[46.1 µM]	-15%	-17%
CC(C)C(=O)Nc1ccc2nc(SCC(=O)N3CCc4ccccc43)sc2c1	35µM*	-19%[46.1 µM]	-11	-6%[46.1 µM]	-4%	-2%
O=C(C[n+]1ccccc1Br)c1ccc(I)cc1	.	.	.	.	-22%	-12%
O=C(CSc1nnc(-c2cc(-c3cccs3)nc3ccccc23)o1)NC1CCCCC1	-16%	-13%	?	-4%	.	?
c1ccc(CN2CCN(c3nc4ccccc4c4ccccc34)CC2)cc1	-1%	-21%	?	-19%	.	-9%
CC(C)c1ccc(NC(=O)Nc2nc(C(N)C3CCCCC3)cs2)cc1 (stereo not drawn)	?	.	-101*	.	-27%	?
Cc1cc(C)c(C(=O)CSC2=NC(N)=C(C#N)C3(CCCCC3)C2C(N)=O)cc1C (stereo not drawn)	?	?	-67*	-19%[14.3 µM]	-18%	-14%
CC(NC(=S)Nc1cccc(C(F)(F)F)c1)C(C)(C)C (stereo not drawn)	?	?	?	10µM*	-6%	-21%
CCCC1CC(C)(c2csc(Nc3ccc(OCC)cc3)n2)OC1=O (stereo not drawn)	-21%	.	-89*	.	.	.
CO[C@H]1C=C2CCN(C)[C@H]2C2c3cc4c(cc3C(=O)O[C@@H]21)OCO4 (stereo partly drawn)	12%	.	-63*	.	-1%	-11%
Cc1ccc(NS(=O)(=O)c2ccc(NC(=O)c3cccc(NC(=O)C(C)C)c3)cc2)cc1	?	13µM*	-34	?	.	?
COc1cc(N)c(Cl)cc1C(=O)OCC(=O)NCC1CCCCC1	-18%	?	-66*	-29%[46.1 µM]	-14%	-16%
Nc1ccc(/C=C/c2cccc3cccnc23)cc1	.	.	.	.	-8%	-21%
COc1cc(/C=C/c2c([N+](=O)[O-])c(=O)n(C)c(=O)n2C)cc(OC)c1OC	.	-21%	-67*	?	-27%	-13%
CCOC(=O)[C@@H]1CSc2[nH]c(=O)sc2[C@@H]1c1ccccc1	.	-4%	.	.	.	.
Cc1cccc(NC(=O)Cn2c(=O)n(CC3CCC(C(=O)NCCc4ccccc4)CC3)c(=O)c3ccccc32)c1 (stereo not drawn)	-8%	13%[46.1 µM]	25	?	?	?
O=C(c1ccc2nc(Cc3ccccc3F)oc2c1)N1CCCC1	25%	?	155	6.3µM*	-22%	-10%
CN(C)NC(=S)Nc1cccc(C(F)(F)F)c1	-19%	19%[46.1 µM]	9	3%	-3%	-11%
Cc1n[nH]c(=O)c2c(NC(=O)CSc3nc4ccccc4c(=O)n3C(C)C)oc(C)c12	-26%	?	14	?	-27%	-17%
CC1CCCCC1S(=O)C1=C(C(=O)O)CCCC1 (stereo not drawn)	.	7%[46.1 µM]	.	.	.	.
CCCC(=O)N1CC2(CCN(C)CC2)c2c(n(C)c3cc(OC)ccc23)[C@H]1CO	.	.	17	.	.	.
COc1ccc(O)c(C(=O)C2c3ccccc3C(=O)N2c2ccc(C)cc2)c1 (stereo not drawn)	34%	0%[14.2 µM]	66	-7%	-18%	-2%
NC(=O)CSc1nnc(-c2cc(-c3cccs3)nc3ccccc23)o1	-12%	-19%	-18	-25%	?	1.6µM*
CC(C)(C)OC(=O)NCc1ccc(NC(=O)c2nc[nH]c2C(=O)NCCCCCCNC(=O)c2[nH]cnc2C(=O)Nc2ccc(CNC(=O)OC(C)(C)C)cc2)cc1	0%	.	-2	.	-23%	?
